Values joined by “and” are separate entries in the source; they are usually repeats but may differ in a detail not shown here. Identical values can stand only once. The panel holds about 83,000 compounds, 20% with a hit somewhere; the sample as a whole holds those more often.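 Cells were grown in 96-well plates and exposed to the test compound at a single concentration for 48 hours; results are reported as percent growth, with values below 10 considered active.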 Values without a mark were called inactive. Active and inactive are the calls of the source.
These compounds were tested on MDA-MB-468 breast (assay: NCI-60 one-dose screen, 48 h (100 = growth as untreated, 0 = no growth, -100 = all killed)). Conditions: 10 µM unless noted.

Compared with COc1ccc2c(c1)nc(N)c1c3cccnc3cn21, COc1ccc(NC(=O)c2sc3nc(C)c(C(=O)c4ccccc4)cc3c2N)cc1 is higher in growth: 13.4% for the first, 83.9% for the second.

Compared with Nc1ccccc1-c1cc2c(c3c1[nH]c1ccccc13)CCCCC2, Cn1c(=O)c2c(-c3ccccc3F)n(-c3ccc4c(c3)OCO4)cc2n(C)c1=O is lower in growth: 98.2% for the first, 83.2% for the second.

Going from O=C(Nc1ccccc1CNc1nc(Nc2ccc(OCCN3CCCC3)cc2)ncc1Cl)NC1CCCCC1 to CN1CCN(CCOc2ccc(-c3cnc4c(-c5ccc(F)cc5)cnn4c3)cc2)CC1, the growth falls from 89.4% to 61.3%.

Compared with O=C(Nc1ccc(-n2cc(-c3ccncc3)c(-c3ccc(O)c(Cl)c3)n2)cc1)Nc1cccc(Cl)c1Cl, COc1ccc(-c2nn(-c3cccc(NC(=O)c4cccc(C(F)(F)F)c4)c3)cc2-c2ccncc2)cc1Cl is lower in growth: 43.5% for the first, 31.4% for the second.

Compared with CC(C)(C)n1cc(-c2ccnc(NCCCNS(=O)(=O)c3ccc(F)cc3)c2)c(-c2cccc(F)c2)n1, COc1cc(-c2nn(C(C)(C)C)cc2-c2ccnc(NCCCNS(=O)(=O)c3ccccc3)n2)ccc1Cl is higher in growth: 53.2% for the first, 67.3% for the second.

First: COc1cc(CN2CCO[C@H](COc3cccc(F)c3)C2)ccc1Cl
Second: COc1ccc(CCNc2nc(SC)nc(-c3cccc([N+](=O)[O-])c3)c2C#N)cc1OC
The growth of the first is lower: 11.4% for the first, 84.8% for the second.

Compared with CC1=NC2=NN3C(=NN2C(c2ccccc2)=C1)N=NC(c1ccc(Br)cc1)=C3c1ccc(Br)cc1, CN(Cc1ccccc1)c1nc(Cl)c(C2CC(c3ccccc3)=NN2c2ccccc2)s1 (stereo not given) is lower in growth: 105% for the first, 98.7% for the second.

Compared with CC/C=C\C[C@H](F)C/C=C1/C(=O)C=C[C@@H]1C/C=C\CCCC(=O)O, CCCC/C=N/NC(=S)NCc1ccccc1 is higher in growth: 52.6% for the first, 93% for the second.

Going from COc1ccc(-c2nc(SCC(C)C)nc(Nc3ccc([N+](=O)[O-])cc3)c2C#N)cc1 to O=C(NNC(=O)c1ccc([N+](=O)[O-])cc1)c1ccc([N+](=O)[O-])cc1, the growth rises from 93.4% to 109%.

Compared with Cn1ccnc1C(=O)/C=C/c1ccc(NC(=O)c2c(F)c(F)c(F)c(F)c2F)cc1, CC(C)(C)c1ccc(/C=C/C(=O)Nc2ccc(O)cc2)cc1 is higher in growth: 92.1% for the first, 92.2% for the second.

Compared with CCOC(=O)c1csc(NC(=O)CSc2nc3sc4c(c3c(=O)n2-c2ccc(Cl)cc2)CCCC4)n1, O=C(CSc1oc(-c2ccccc2)nc1S(=O)(=O)c1ccccc1)Nc1ccc(F)cc1 is lower in growth: 102% for the first, 50.1% for the second.

Compared with Cc1cc(O)ccc1Sc1ccccc1[N+](=O)[O-], CCCCNc1ccc(Nc2ccccc2)cc1 is lower in growth: 95.3% for the first, 11.4% for the second.

Compared with CCCCCCCCCCCCCCCCNC(=S)N/N=C/c1ccc(OC)cc1, COc1ccc(/C=C/c2c(C(=O)/C=C/c3ccc(F)cc3)c(C)nc3ccccc23)cc1 is lower in growth: 108% for the first, 51.5% for the second.

Compared with C=CCC(OC(C)=O)c1ccc(OC)c(OC)c1 (stereo not given), CC1(C)N=C(N)N=C(N)N1c1ccc(F)c(C(F)(F)F)c1 is lower in growth: 125% for the first, 65.1% for the second.

Ic1cccs1 gave a growth of 103%.

With Nc1ccccc1SC(CC(=O)c1ccccc1)c1ccc([N+](=O)[O-])cc1 (stereo not given) the growth was 93.4% and 81.8%.
With COc1cc(C2CC(=O)Nc3c2ccc2ccccc32)cc(Br)c1OC (stereo not given) the growth was -34.3% (active).
For O=C1Nc2cc(OC(F)(F)F)ccc2Oc2ccc(-c3ccnc(N4CCNCC4)c3)cc21, the growth was -79.4% (active).
In the case of Nc1c(C(=O)Nc2c(Cl)cccc2Cl)sc2nc3c(cc12)C(=O)CCC3, the growth is reported as -3.83% (active).
CNC(=O)c1cc(Oc2ccc3c(c2)sc2nc(-c4ccc(Cl)c(C(F)(F)F)c4)cn23)ccn1 was tested, and the growth was 5.6% (active).
For Nc1ccccc1NC(=O)c1ccc(CCCC(=O)Nc2ccc(C3CC3N)cc2)cc1 (stereo not given), the growth was -4.41% (active).
NC(=O)c1c(NC(=O)c2ccc3c(c2)OCO3)sc2c1CCC(=O)C2 was tested, and the growth was -35.3% (active).
CCCCCCCCCCCCCCCCCCOc1ccccc1CC(=O)OCC[N+](C)(C)C was tested, and the growth was -38.9% (active).
With COc1cc2c(cc1O)CC[C@@H]1[C@@H]2CC[C@]2(C)[C@@H](OCCCN(C)C)CC[C@@H]12 the growth was -58.5% (active).
In the case of Cc1cc2ccccc2cn1, the growth is reported as 96.6% and 102%.
For CC(C)(Cl)CCC1=C(Cl)C(=O)c2ccccc2C1=O, the growth was -43.5% (active).

Source: PubChem BioAssay (NCI)
